In PubChem BioAssay (Tox21):
Records with an inconclusive call do not appear. The source made the active and inactive calls. Unless noted, the call rests on the fitted dose curve; in most records, active means well fitted curve in the direction sought with a large enough effect in the repeat runs; inconclusive means weak or mixed curves; inactive means no such curve, though single readings can be large; an effect the other way counts as inactive or inconclusive.

Tests used:
[1] = target: Thyrotropin receptor (Homo sapiens) (UniProt P16473); assay: qHTS assay to identify small molecule agonists of the thyroid stimulating hormone receptor (TSHR) signaling pathway (AID 1224843; calls by dose curve; further: nearly all actives have a fitted effect of over 45% in size)
Outline: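 Cell line HEK293 with TSHR; density 800/well. Exposure 30 min RT. Readout HTRF cAMP (cAMP-d2/anti-cAMP-cryptate), 1 h RT before reading.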

[2] = qHTS assay to identify small molecule agonists of the hypoxia (HIF-1) signaling pathway - cell viability counter screen (AID 1224844; calls by dose curve; further: nearly all actives have a fitted effect of over 50% in size)
Outline: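 HRE-bla ME-180 cells in medium with 0.5% dialyzed FBS were preincubated 5 hrs at 37C, exposed to compounds for 17 hrs, then viability was read as CellTiter-Glo luminescence after 30 min at room temperature, in the reporter wells.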

[3] = qHTS assay to identify small molecule agonists of H2AX (AID 1224845; active means well fitted activation curve with a large enough effect in the signal ratio in the repeat runs, not every such curve was filed as active; the % refers to the signal ratio)
Outline: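 Wild-type CHO-K1 cells plated overnight, then exposed 3 hr at 37C to compounds at 15 concentrations (0.76% DMSO). Lysed, then HTRF anti-pH2AX(S139)-cryptate/anti-H2AX-d2 detection after 24 hr at room temperature; emissions 665 and 620 nm.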

[4] = qHTS assay to identify small molecule agonists of H2AX - cell viability counter screen (AID 1224847; calls by dose curve; further: top concentration of the series differs between compounds; nearly all actives have a fitted effect of over 30% in size)
Outline: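 Wild-type CHO-K1 cells (10% FBS medium) were plated overnight at 37C, exposed to compounds at 15 concentrations for 3 hr at 37C (0.76% DMSO final), and viability was read as CellTiter-Glo luminescence after 30 min at room temperature.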

[5] = qHTS RealTime-Glo MT Cell Viability Assay in HepG2 cells - 24 hour (AID 1224867); further: nearly all actives have a fitted effect of over 50% in size
Outline: (§1)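 Luminescence read-out: viable HepG2 cells reduce a prosubstrate to a NanoLuc substrate, giving a signal proportional to live cell number. Reads taken at 0, 8, 16, 24, 32 and 40 h of compound exposure at 37 C.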

[6] = qHTS RealTime-Glo MT Cell Viability Assay in HEK293 cells - 32 hour (AID 1224868); further: top concentration of the series differs between compounds; nearly all actives have a fitted effect of over 50% in size
Outline: (§2)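 Nonlytic real-time viability readout: viable cells convert prosubstrate to NanoLuc substrate, giving luminescence proportional to live cell number. HEK293, 600 cells/well, compound added after 5 h, continuous culture at 37 C.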

[7] = A CellTox Green Cytotoxicity Assay to monitor cytotoxicity in HEK293 cells - 0 hour (AID 1224869); further: nearly all actives have a fitted effect of over 50% in size
Outline: (§3)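 HEK293 cells premixed with CellTox Green dye were seeded at 600 cells/well and left 5 h at 37 C/5% CO2 before pin transfer of 23 nL compound in DMSO. Fluorescence from dye bound to dead-cell DNA was read during 40 h treatment.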

[8] = qHTS RealTime-Glo MT Cell Viability Assay in HepG2 cells - 40 hour (AID 1224870); further: nearly all actives have a fitted effect of over 50% in size
Outline: (§4)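 HepG2 cells mixed with RealTime-Glo MT reagents (NanoLuc plus cell-permeant prosubstrate) were seeded at 600 cells/well, incubated 5 h at 37 C/5% CO2, then pinned with compounds in DMSO; nonlytic luminescence tracked viability during 40 h treatment.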

[9] = A CellTox Green Cytotoxicity Assay to monitor cytotoxicity in HEK293 cells - 40 hour (AID 1224871); further: nearly all actives have a fitted effect of over 45% in size
Outline: as §3

[10] = qHTS RealTime-Glo MT Cell Viability Assay in HEK293 cells - 16 hour (AID 1224872)
Outline: as §2

[11] = qHTS RealTime-Glo MT Cell Viability Assay in HepG2 cells - 8 hour (AID 1224873); further: nearly all actives have a fitted effect of over 55% in size
Outline: as §4

[12] = qHTS RealTime-Glo MT Cell Viability Assay in HEK293 cells - 40 hour (AID 1224874); conditions: RealTime-Glo luminescence; max response: hits give low values; further: nearly all actives have a fitted effect of over 50% in size
Outline: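 HEK293 cells mixed with RealTime-Glo reagents (NanoLuc plus cell-permeant prosubstrate) at 600 cells/well, preincubated 5 h at 37 C/5% CO2, then given 23 nL compound in DMSO. Nonlytic luminescence from viable cells was read at 0, 8, 16, 24, 32 and 40 h.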

[13] = A CellTox Green Cytotoxicity Assay to monitor cytotoxicity in HEK293 cells - 24 hour (AID 1224875); further: nearly all actives have a fitted effect of over 45% in size
Outline: as §3

[14] = A CellTox Green Cytotoxicity Assay to monitor cytotoxicity in HepG2 cells - 16 hour (AID 1224876); further: nearly all actives have a fitted effect of over 45% in size
Outline: (§5)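 HepG2 cells were seeded together with the CellTox Green dye at 600 cells/well, left 5 h at 37 C/5% CO2, then given compounds in DMSO. Fluorescence from dye bound to dead-cell DNA was read repeatedly over 40 h of treatment at 37 C.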

[15] = qHTS RealTime-Glo MT Cell Viability Assay in HepG2 cells - 32 hour (AID 1224877); further: nearly all actives have a fitted effect of over 55% in size
Outline: as §1

[16] = A CellTox Green Cytotoxicity Assay to monitor cytotoxicity in HepG2 cells - 24 hour (AID 1224878); further: nearly all actives have a fitted effect of over 45% in size
Outline: as §5

[17] = A CellTox Green Cytotoxicity Assay to monitor cytotoxicity in HepG2 cells - 40 hour (AID 1224879); further: nearly all actives have a fitted effect of over 40% in size
Outline: as §5

[18] = qHTS assay to identify small molecule antagonists of the estrogen related receptor (ERR) signaling pathway from Tox21 library (AID 1224848); further: nearly all actives have a fitted effect of over 50% in size
Outline: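 Screening used an ERR reporter line supplied by NTP, exposed for 18 h at 37 C to library compounds delivered in DMSO. Signal was luciferase luminescence developed with ONE-Glo at room temperature for 30 min.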

[19] = qHTS assay to identify small molecule agonists of the estrogen related receptor (ERR) signaling pathway from Tox21 library (AID 1224849; calls by dose curve; further: nearly all actives have a fitted effect of over 15% in size); conditions: ERR reporter cell line, ONE-Glo luciferase, 18 h; at 92.4 µM (top of the series) unless noted
Outline: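 ERR reporter cell line (NTP) seeded, rested 6 h at 37 C/5% CO2, then pinned with Tox21 compounds in DMSO. After 18 h at 37 C, ONE-Glo luciferase luminescence was read following 30 min at room temperature.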

[20] = qHTS assay to identify small molecule agonists of the hypoxia (HIF-1) signaling pathway (AID 1224846; active means well fitted activation curve with a large enough effect in the signal ratio in the repeat runs, not every such curve was filed as active; the % refers to the signal ratio)
Outline: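 HRE-bla ME-180 cells (beta-lactamase reporter under hypoxia response element) were plated at 2,000 cells/well in medium with 0.5% dialyzed FBS, rested 5 hrs, then given compounds in DMSO for 17 hrs at 37C, 5% CO2. Reporter induction was read with CCF4-AM FRET substrate.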
On the % scale 0 is the no-effect control and ±100 the full control effect.

Thyrotropin receptor (Homo sapiens), sequence (P16473 whole entry, looked up): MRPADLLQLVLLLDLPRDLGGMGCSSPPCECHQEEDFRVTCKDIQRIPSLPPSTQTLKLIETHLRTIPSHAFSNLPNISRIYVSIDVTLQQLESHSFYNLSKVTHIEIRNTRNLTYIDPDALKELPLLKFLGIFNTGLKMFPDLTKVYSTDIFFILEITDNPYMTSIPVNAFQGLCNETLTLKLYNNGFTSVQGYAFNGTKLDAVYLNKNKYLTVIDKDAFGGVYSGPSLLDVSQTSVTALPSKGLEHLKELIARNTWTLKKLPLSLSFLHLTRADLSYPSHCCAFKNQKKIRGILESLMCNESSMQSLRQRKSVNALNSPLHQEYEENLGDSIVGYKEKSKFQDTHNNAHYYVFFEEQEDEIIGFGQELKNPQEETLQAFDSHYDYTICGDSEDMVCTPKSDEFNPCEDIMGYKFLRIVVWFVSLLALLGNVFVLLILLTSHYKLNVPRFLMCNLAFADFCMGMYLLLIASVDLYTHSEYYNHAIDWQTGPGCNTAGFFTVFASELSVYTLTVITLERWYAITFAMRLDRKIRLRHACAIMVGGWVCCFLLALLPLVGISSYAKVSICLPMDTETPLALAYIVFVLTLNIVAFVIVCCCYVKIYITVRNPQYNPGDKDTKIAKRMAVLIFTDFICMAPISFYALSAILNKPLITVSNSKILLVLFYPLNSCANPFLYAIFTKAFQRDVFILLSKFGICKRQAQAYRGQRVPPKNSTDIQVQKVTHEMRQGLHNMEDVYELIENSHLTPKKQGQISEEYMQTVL

Cc1ccc(N(CC2=NCCN2)c2cccc(O)c2)cc1
inactive: Potency [1] | Potency [2] | Potency [3] | Potency [4] | Potency [5] | Potency [6] | Potency [7] | Potency [8] | Potency [9] | Potency [10] | Potency [11] | max response [12] -23.3% | Potency [13] | Potency [14] | Potency [15] | Potency [16] | Potency [17]

O=C(O)CO
inactive: Potency [1] | Potency [2] | Potency [3] | Potency [4] | Potency [5] | Potency [6] | Potency [8] | Potency [10] | Potency [11] | max response [12] 8.33% | Potency [13] | Potency [14] | Potency [15]

CCN(CC)CCOC(=O)C(c1ccccc1)c1ccccc1
inactive: Potency [1] | Potency [2] | Potency [3] | Potency [4] | Potency [5] | Potency [6] | Potency [7] | Potency [8] | Potency [9] | Potency [10] | Potency [11] | max response [12] 0.0208% | Potency [14] | Potency [15] | Potency [16] | Potency [17]

O=C1CC[C@@H](C(=O)O)N1
inactive: Potency [1] | Potency [2] | Potency [3] | Potency [4] | Potency [18] | activity change, positive = activation [19] 3.84% [at 42.5 µM] | Potency [5] | Potency [6] | Potency [7] | Potency [9] | Potency [10] | Potency [11] | max response [12] 0.932% | Potency [13] | Potency [14] | Potency [15] | Potency [16] | Potency [17]

CC(C)C1CCC(C(=O)N[C@H](Cc2ccccc2)C(=O)O)CC1 (stereo not given in full)
inactive: Potency [1] | Potency [2] | Potency [3] | outcome [20] | Potency [4] | Potency [5] | Potency [6] | Potency [9] | Potency [10] | Potency [11] | max response [12] 3% | Potency [13] | Potency [15] | Potency [16] | Potency [17]

CCC(Cl)CC(Cl)C(Cl)C(Cl)C(Cl)C(C)Cl (stereo not given)
inactive: activation [1] 15.8% [at 19 µM] | activity change, negative = cytotoxicity [2] -3.49% [at 15.8 µM] | activation (H2AX phosphorylation) [3] -1.57% [at 31.6 µM] | activation [20] 0.0674% [at 15.8 µM] | activity change, negative = cytotoxicity [4] -5.22% [at 31.6 µM] | activity change, negative = cytotoxicity [5] -1.2% [at 15.8 µM] | cytotoxicity [7] 15.1% [at 15.8 µM] | activity change, negative = cytotoxic [8] -0.479% [at 15.8 µM] | viability change, negative = cytotoxic [11] 0.0251% [at 15.8 µM] | cytotoxicity increase [14] 7.76% [at 15.8 µM] | activity change, negative = cytotoxic [15] -0.891% [at 15.8 µM] | cytotoxicity [16] 2.51% [at 15.8 µM] | cytotoxicity increase [17] 0.801% [at 15.8 µM]

O=S(=O)(Cl)c1c(Cl)cccc1Cl
inactive: Potency [1] | Potency [2] | Potency [3] | Potency [4] | Potency [5] | Potency [6] | Potency [8] | Potency [9] | Potency [10] | Potency [11] | max response [12] -11.9% | Potency [13] | Potency [14] | Potency [15] | Potency [16] | Potency [17]

CCN(CC)C(=O)N1CCN(C)CC1
inactive: Potency [1] | Potency [2] | Potency [3] | Potency [4] | Potency [18] | activity change, positive = activation [19] 6.11% [at 42.5 µM] | Potency [5] | Potency [6] | Potency [8] | Potency [9] | Potency [10] | Potency [11] | max response [12] 4.18% | Potency [13] | Potency [15] | Potency [16] | Potency [17]
